Reference: PubChem BioAssay
Calls of active or inactive are those of the source. How the calls were made is not given here.

Each compound was assayed on Botulinum neurotoxin type F light chain protease (Clostridium botulinum) (assay: Botulinum neurotoxin type F light chain protease inhibition, multiplex microsphere flow cytometry, validation set (AID 588459)). Conditions: multiplex microsphere protease substrate cleavage assay, at 10 µM, hits give high values.
With `CC1CCCC(C)N1NC(=O)c1ccc(Cl)c(S(N)(=O)=O)c1` (centres undefined) the inhibition was -0.2% (inactive). `CC(=O)CCc1oc2ccccc2c1-c1ccccc1` was tested, and the inhibition was -0.7% (inactive). With `C=C(C)COc1ccc(-c2nc(N)ncc2-c2ccc(OC)cc2)c(O)c1` the inhibition was 2.8% (inactive). For `CC(C)C[C@H](NC(=O)NC(C)C)C(=O)O`, the inhibition was 1.1% (inactive). In the case of `NC(=O)c1ncn([C@@H]2O[C@H](CO)[C@@H](O)[C@H]2O)c1O`, the inhibition is reported as -1.3% (inactive). `O=C(O)c1cccnc1` was tested, and the inhibition was 1.8% (inactive). In the case of `CN(C)CCC(c1ccccc1)c1ccccn1` (centres undefined), the inhibition is reported as -2.8% (inactive). For `O=c1cc(-c2ccc3c(c2)OCCO3)oc2ccc(Cl)cc12`, the inhibition was 0.8% (inactive). In the case of `COc1ccc2cc(C3(C)NC(=O)NC3=O)ccc2c1` (centres undefined), the inhibition is reported as -0.4% (inactive). In the case of `Cn1cc(CN(CCO)Cc2cccs2)c(-c2cccc(Cl)c2)n1`, the inhibition is reported as 1.3% (inactive). In the case of `O=C(N/N=C/c1ccc([N+](=O)[O-])o1)c1ccc(O)cc1`, the inhibition is reported as 0.2% (inactive). `CN(C)CCOC(c1ccccc1)c1ccccc1` (tested in a mixture with another compound) was tested, and the inhibition was 1.8% (inactive). In the case of `CC(C)c1ccc2[nH]c3c(c2c1)CCCC3=O`, the inhibition is reported as 0.3% (inactive). For `O=C(CCc1c[nH]c2ccccc12)NCc1ccco1`, the inhibition was 2.9% (inactive). For `COCCCN1C(=O)C(=O)/C(=C(/O)c2ccc3c(c2)CC(C)O3)C1c1cccnc1` (centres undefined), the inhibition was -3% (inactive). In the case of `COC(=O)c1ccc2c(c1)C(=O)/C(=C/c1ccc(O)cc1)O2`, the inhibition is reported as -0.8% (inactive). In the case of `N=C1C(c2ccccc2)=C(O)CN1CCCO`, the inhibition is reported as -2.6% (inactive). For `CC(C)C[C@H](NC(=O)[C@@H]1Cc2ccccc2CN1C(=O)OC(C)(C)C)C(=O)NCC1CCC(C(=O)O)CC1` (some centres undefined), the inhibition was 3% (inactive). In the case of `Cc1nc(N)nc2c1CCCC2`, the inhibition is reported as 2.4% (inactive). With `CC1(C)CC(=O)C2=C(C1)c1c(ccc3ccccc13)NC2c1ccco1` (centres undefined) the inhibition was 1.8% (inactive). With `Cn1c([N+](=O)[O-])cnc1COC(N)=O` the inhibition was 1.4% (inactive). In the case of `CCc1cc(=O)oc2cc(OCC=C(C)C)ccc12`, the inhibition is reported as 2% (inactive). For `COc1cc2c(cc1OC)CN(Cc1ccc(C)s1)CC2`, the inhibition was 2.4% (inactive). With `COC(=O)c1cc(-c2c(C)oc3cc(OC)ccc3c2=O)c(C)o1` the inhibition was -0.4% (inactive). `COc1ccccc1OCC(O)COC(N)=O` (centres undefined) was tested, and the inhibition was -3.8% (inactive). In the case of `O=C(NCCC(c1ccccc1)c1ccco1)c1cccs1` (centres undefined), the inhibition is reported as 3.1% (inactive). For `CC1(c2ccccc2)CC(C)(C)N2C(=O)C(=O)c3cccc1c32` (centres undefined), the inhibition was 0.5% (inactive). `NC[C@H]1O[C@H](O[C@H]2[C@H](O)[C@@H](O[C@H]3O[C@H](CO)[C@@H](O)[C@H](N)[C@H]3O)[C@H](N)C[C@@H]2N)[C@H](N)C[C@@H]1O` was tested, and the inhibition was 3.4% (inactive). With `O=C(O)CCCCCCNC(=O)c1cncc(O)c1` the inhibition was -1.8% (inactive). For `Cc1ccc2nc(N=C(N)N)nc(C)c2c1`, the inhibition was 3.2% (inactive). In the case of `COc1ccc2cc(CCC(C)=O)ccc2c1`, the inhibition is reported as -2.3% (inactive). For `O=c1ccn([C@@H]2O[C@H](CO)[C@@H](O)[C@H]2O)c(=O)[nH]1`, the inhibition was 0.8% (inactive). `COC(=O)c1ccc(CC(=O)c2ccc(O)cc2O)o1` was tested, and the inhibition was -3.4% (inactive). With `Cc1cn([C@H]2C[C@H](N=[N+]=[N-])[C@@H](CO)O2)c(=O)[nH]c1=O` the inhibition was 2.4% (inactive). With `COc1ccc(C2CC(c3c(O)cc(C)oc3=O)=NCCS2)c(OC)c1` (centres undefined) the inhibition was 4.5% (inactive). `COc1ccc(-c2c(NC(=O)c3ccco3)n(C)c3ccccc3c2=O)cc1` was tested, and the inhibition was 1.5% (inactive). For `N/C(Cc1ccc(Cl)cc1Cl)=N\OC(=O)c1ccc(Br)o1`, the inhibition was -0.8% (inactive). In the case of `CN1CCCN(C(c2ccccc2)c2ccc(Cl)cc2)CC1` (centres undefined), the inhibition is reported as 3.2% (inactive). `CC(C)(C)C(=O)N1CCCC1C(=O)O` (centres undefined) was tested, and the inhibition was -1% (inactive).
